# Reference: PubChem BioAssay AID2810 (NMMLSC, 2010)
# The whole screen tested about 1,200 compounds, of which about 65 (5%) were called active.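 Rule for the calls: active = at either tested dose, response and 90th-percentile vesicle-stain brightness of CD8 cells under set limits and under 9% cells vesicle-bound; inactive = the rest.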 The entries come from a sample that favours actives as a whole.
# Experiment: modulators of CD8 T cell-vesicle binding, confirmation, cherry-picked primary hits, two concentrations (AID 2810);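 note: lower values mean blocking of vesicle binding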;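 for percent response (vesicle binding): ratio of mean FL2 vesicle stain of CD8+ cells to that row's control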
# Details: 2C CD8+ T cell-vesicle binding, flow cytometry; for double positive events: CD8+/vesicle+ events
# [1] = at 15.4 µM, stronger effect = lower value
SMILES,double positive events (at 7.7 µM) [%],double positive events [1] [%],percent response (vesicle binding) [1],"percent response (vesicle binding) (response, at 7.7 µM) [%]"
CCOC(=O)CSc1nnnn1-c1cc(OC)c(Cl)cc1OC,20.1,5.9,53.3% (active),312
COc1ccccc1-c1nnc(NC(=O)c2ccc(S(=O)(=O)N3CCOCC3)cc2)o1,7,8.1,284% (inactive),264
Cc1ccc(C(=O)NCc2ccco2)o1,10.5,20.1,586% (inactive),368
CN(CC(=O)Nc1cccc(F)c1)C(=O)c1ccc(S(=O)(=O)N2CCCC2)cc1,28.6,10.5,176% (inactive),275
O=C1CC(c2nc3ccccc3[nH]2)CN1Cc1ccccc1 (centres undefined),17.2,4.3,50.8% (active),341
CCCCn1c(N)c(N(CCOC)C(=O)c2c(CC)noc2C)c(=O)[nH]c1=O,8.2,14.5,132% (inactive),298
O=C(NCCC1=CCCCC1)C(=O)NCC(c1ccco1)N1CCN(c2ccccc2F)CC1 (centres undefined),36.4,10.7,201% (inactive),264
Cc1cccc(NC(=O)C2CCN(S(=O)(=O)c3c(C)[nH]c(=O)[nH]c3=O)CC2)c1,9.4,12.6,434% (inactive),330
Cc1cc(C)cc(NC(=O)CC23CC4CC(C2)CC(n2nnc(C)n2)(C4)C3)c1,6.1,35.3,236% (inactive),200
COc1ccc(C(=O)C(C)OC(=O)c2sc(C)nc2C)cc1 (centres undefined),12.6,13.7,349% (inactive),113
COc1ccc(N(CC(=O)NCCC2=CCCCC2)S(=O)(=O)c2ccc(C)cc2)cc1OC,8.6,22.9,140% (inactive),96.7
c1coc(-c2nc3c4c5c(sc4ncn3n2)CCCC5)c1,17.3,13.1,71% (inactive),187
Cc1ccc(C(=O)Nc2cccc(-c3cn4ccccc4n3)c2)cc1,7.7,10.4,300% (inactive),439
O=C(Nc1nc2ccccc2[nH]1)c1ccccc1[N+](=O)[O-],21,27.8,316% (inactive),383
O=C1N=C(N2CCOCC2)S/C1=C\c1cccs1,8.6,6.3,248% (inactive),332
CCC(C(=O)Nc1ccccc1)c1ccccc1 (centres undefined),6.9,21.7,199% (active),59.2
Cc1ccc(C(C)n2cc(C(=O)NCCN3CCN(C)CC3)nn2)cc1 (centres undefined),11.2,1.8,36.8% (active),155
O=C(NC(=S)Nc1nc(-c2ccccc2)cs1)c1cccs1,16.9,1.5,48.9% (active),238
O=C(c1ccc(Cn2c(=S)[nH]c3ccccc3c2=O)cc1)N1CCN(c2ccccn2)CC1,8.9,7,222% (inactive),465
O=C(NCC(=O)N1CCN(C(=O)c2ccccc2)CC1)c1ccccc1,13.6,10.6,148% (inactive),158
CCOc1ccccc1NC(=O)c1ccc(F)c(S(=O)(=O)N2CCC3(CC2)OCCO3)c1,16.8,14.7,94.2% (inactive),132
CCOC(=O)CSc1nc(C)nc2c1sc1nc(C)c(C(C)=O)c(-c3ccc(OC)cc3)c12,22.7,7.5,128% (inactive),327

SMILES,double positive events (at 7.7 µM) [%],double positive events [1] [%],percent response (vesicle binding) [1],"percent response (vesicle binding) (response, at 7.7 µM) [%]"
Cc1ccc(NC(=O)C2c3ccccc3Oc3ccccc32)c(C)c1,12.5,28.2,175% (inactive),230
Cc1cccc(Nc2nc(-c3ccccn3)cs2)n1,28.1,5.2,46.7% (active),538
COc1ccc(-c2cc(CNS(=O)(=O)c3ccc(NC(C)=O)cc3)on2)cc1,23.7,2.2,18.8% (active),277
O=C(N/N=C/c1cccc(OC(=O)c2ccccc2Cl)c1)c1cccnc1,25.8,10,87% (inactive),350
O=C(Nc1nc2ccccc2n1CCN1CCOCC1)c1ccc(Cn2cc([N+](=O)[O-])cn2)o1,23.6,23.8,145% (inactive),260
CC(Sc1nc2ccccc2s1)C(=O)Nc1ccc2c(c1)OCO2 (centres undefined),9,28,533% (inactive),344
CCOC(=O)C1CCCN(S(=O)(=O)c2ccc(F)c(C(=O)Nc3ccc(F)c(F)c3)c2)C1 (centres undefined),13.5,23.8,153% (inactive),105
O=C(NCc1cccnc1)C(=O)NCC(c1ccco1)N1CCN(c2ccccc2)CC1 (centres undefined),20.2,6.1,135% (inactive),202
COc1ccc(C2=CC(=O)C[C@H](c3ccc4c(c3)OCO4)C2)cn1,9.9,4.4,35.6% (active),132
COCCN1C(=O)C(=O)/C(=C(/O)c2cccc(OC)c2)C1c1ccc(C)o1 (centres undefined),12.5,16.5,205% (inactive),173
O=C(Nc1ccccc1C(=O)NCc1cccnc1)c1ccccc1Cl,25.8,14.2,202% (inactive),364
CC(C)C(=O)N1CCC2(CC1)Oc1ccc(Cl)cc1C(=O)C21CC(c2cccnc2)=NO1 (centres undefined),6.8,15,197% (inactive),109
COc1cccc(C(=O)O[C@@H]2[C@H](Cc3ccccc3)NS(=O)(=O)[C@H]3C[C@@H]4C=C[C@]23O4)c1,30,18.9,180% (inactive),197
COc1ccc(C2=CC(=O)CC(c3ccc(OC)cc3)C2)cc1 (centres undefined),14.8,3.2,110% (inactive),120
COc1ccc(Cl)cc1NS(=O)(=O)c1cccc(C(=O)NCC(C)(C)N2CCOCC2)c1,20.7,18.3,317% (inactive),710
CC(C)(C)NC(=O)COc1ccc(CNCc2ccccn2)cc1,21.6,5.1,32.8% (active),227
CCn1c(SCC(=O)NCC2CCCO2)nnc1-c1c[nH]c2ccccc12 (centres undefined),14.2,13.6,286% (inactive),430
CCCc1nnc(NC(=O)CCC(=O)N2CCC(Cc3ccccc3)CC2)s1,11.7,25.7,200% (inactive),291
CCN(Cc1ccccc1)C(=O)c1ccc(C)c(S(=O)(=O)N2CCCCC2)c1,11.9,30.2,197% (inactive),111
O=C(CSCCO)N1CCc2ccccc21,9.8,26,310% (inactive),415
O=C(NCCO)/C(=C\c1ccc(Br)cc1)NC(=O)c1cccs1,6.9,24.7,683% (inactive),70.4
Cc1cc(C(=O)COC(=O)Cc2ccc(Cl)cc2)c(C)n1C,13.6,22.5,160% (inactive),226

SMILES,double positive events (at 7.7 µM) [%],double positive events [1] [%],percent response (vesicle binding) [1],"percent response (vesicle binding) (response, at 7.7 µM) [%]"
NC(=O)CCS(=O)(=O)CCN1CCN(S(=O)(=O)c2ccc3c(c2)CCC3)CC1,17.1,7.7,43.5% (active),183
Cc1c(NC(=S)NC(=O)CCc2ccccc2)c(=O)n(-c2ccccc2)n1C,21.8,30.2,295% (inactive),278
CN(C)S(=O)(=O)c1cccc(-n2sc3ccccc3c2=O)c1,4.4,2.1,52.8% (active),173
Cn1nc(-c2ccccc2)c(CSc2ccccc2Cl)c1Cl,14.2,30.1,241% (inactive),251
COc1ccc(S(=O)(=O)N2CCCC2C(=O)Nc2ccc(C(C)=O)cc2)cc1 (centres undefined),6.8,18.3,384% (inactive),406
COc1ccc([N+](=O)[O-])cc1NC(=O)C(C)Sc1nc(-c2ccccc2)cs1 (centres undefined),11.7,22.6,114% (inactive),121
Cc1ccc(S(=O)(=O)N2CCN(c3ncnc4ccccc34)CC2)cc1,6.7,15.5,103% (inactive),116
Cc1ccc(NC(=O)COC(=O)c2c(-c3ccccc3)noc2C)c(C)c1,5.6,14.4,137% (inactive),226
CC(/C=C/c1ccc(C)o1)=C\C(=O)O,19.1,19.8,196% (inactive),227
CC(=O)Nc1ccccc1OC(C)C(=O)NC(C)c1ccc(F)cc1 (centres undefined),9.2,9,114% (inactive),420
COc1ccc([C@H]2CC(=O)C=C(c3ccc4c5c(cccc35)CC4)C2)cc1,6.5,29.8,626% (inactive),271
CCc1ccc(OCc2cnc(Cl)s2)cc1,11.6,16.5,277% (inactive),421
O=C(/C(=N\Nc1ccc(Br)cc1)Sc1nnnn1-c1ccccc1)c1ccccc1,9.1,14.4,176% (inactive),308
COc1ccc(C2(O)CCN(CCCCOc3ccccc3)CC2)cc1,12.9,31.8,292% (inactive),174
O=C(O)c1ccc(N2C(=O)CC(SC(=Nc3ccccc3)Nc3ccccc3)C2=O)cc1 (centres undefined),19.3,18.5,276% (inactive),663
C=CCn1c(C)cc(-c2csc(NCC)n2)c1C,11.2,24.9,196% (inactive),160
COc1ccc([N+](=O)[O-])cc1N(CC(=O)O)S(C)(=O)=O,9.6,19.3,127% (inactive),281
CC1CCN(S(=O)(=O)c2csc(C(=O)Nc3ccccc3)c2)CC1,33.2,23.8,579% (inactive),415
CCCCn1c(-c2ccccc2)nnc1-c1ccccc1,37.8,9.3,150% (inactive),219
O=C(NNC(=S)NC(=O)c1ccco1)c1ccc(F)cc1,7.1,18.1,196% (inactive),291
CCOC(=O)C1CCN(C(=O)c2cccc(S(=O)(=O)NCc3ccccc3)c2)CC1,16.4,18.8,420% (inactive),128
CCCN1CCN(CCCNC(=O)c2cc3c(s2)-c2ccccc2OC3)CC1,22.7,9.3,171% (inactive),229
